# Results taken from PubChem BioAssay.
# Values joined by “and” are separate entries in the source; they are usually repeats but may differ in a detail not shown here. Equal values may be shown once. For some assays here: Potency and affinity values are given separately. Active and inactive are the calls of the source.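 The calls were made as follows, unless noted: active = compounds whose cell count with miR-34 switched on is under 0.7 times the count with it off; inactive = the rest.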
# Assays:
# [1] = polyglutamine-triggered caspase-3 activation inhibitors, cell-based (AID 1583); conditions: polyglutamine-induced caspase-3 activation, cell assay; stronger effect = higher value;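 tested at 10 µM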
# [2] = suppressors of polyQ aggregation in yeast, 75Q-TubU reporter (AID 1593); conditions: Yeast 75Q polyglutamine aggregation reporter
# [3] = rescue of polyQ-huntingtin neuronal dysfunction in worms, whole organism, C. elegans mechanosensory neurons, N-terminal huntingtin (AID 1599); conditions: touch response, stronger effect = higher value
# [4] = inhibitors of mitochondrial cytochrome c release, biochemical, purified mitochondria (AID 1603); conditions: stronger effect = lower value;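 also: mouse liver mitochondria challenged with calcium chloride; signal normalized to the plate average as 100%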
# [5] = inhibitors of polyQ protein aggregation (AID 1604); conditions: polyglutamine-induced protein aggregation inhibition assay; stronger effect = higher value; tested at 2.5 µM
# [6] = enhancers of glutamate uptake in motor neurons, MN-1 cell line (AID 1612); conditions: MN-1 motor neuron cells, stronger effect = higher value;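 also: tested at 1 µM final; 0% = mean of DMSO vehicle wells on each plate; positive means more glutamate uptake than control and negative means less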
# [7] = reducers of polyQ inclusions in PC12 cells, cell-based, NGF-treated PC12, GFPQ80 (AID 1614); conditions: PC12 NGF-treated GFP-polyQ80 inclusion reduction;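 also: lower means fewer inclusions and 0 means no inclusions at all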
# [8] = suppressors of polyglutamine aggregation in yeast, 75Q-TubH (AID 1616); conditions: S. cerevisiae 75Q-TubH polyglutamine aggregation suppression; stronger effect = higher value
# [9] = circadian clock period modulators, cell-based, LOPAC library, luminescence reporter (AID 2774; call rule not given here;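 also: values are relative to mean of DMSO wells on each plate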); conditions: circadian reporter cells, at 7 µM, actives lie on both sides
# [10] = hESC survival regulators, cell-based (AID 493140; call rule not given here;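 also: cells exposed to compounds for four days before counting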); conditions: human embryonic stem cell survival screen; stronger effect = higher value
# [11] = liver-stage malaria parasite growth inhibition, primary screen, cell-based, HepG2, luciferase luminescence, HepG2 viability (AID 624349; in the data active = parasite load remaining mostly below about 12%, no sharp cut-off; inactive = mostly above about 10%;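 also: 100% = mean of DMSO negative control wells on the same plate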); conditions: P. berghei liver stage in HepG2, luciferase luminescence, concentration not given here; parasite load remaining: stronger effect = lower value; viability: measured here: HepG2 viability without parasites
# [12] = biological target: 6-phosphogluconate dehydrogenase, decarboxylating (Homo sapiens) (UniProt P52209); test: 6PGD enzyme inhibitors, primary screen, biochemical, human, recombinant enzyme, NADPH absorbance (AID 1159550;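 active = at least 20% inhibition of 6-phosphogluconate dehydrogenase activity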); conditions: recombinant 6PGD, NADPH absorbance 341 nm; at 10 µM; stronger effect = higher value
# Chain of 6-phosphogluconate dehydrogenase, decarboxylating (Homo sapiens) (P52209 whole entry, looked up): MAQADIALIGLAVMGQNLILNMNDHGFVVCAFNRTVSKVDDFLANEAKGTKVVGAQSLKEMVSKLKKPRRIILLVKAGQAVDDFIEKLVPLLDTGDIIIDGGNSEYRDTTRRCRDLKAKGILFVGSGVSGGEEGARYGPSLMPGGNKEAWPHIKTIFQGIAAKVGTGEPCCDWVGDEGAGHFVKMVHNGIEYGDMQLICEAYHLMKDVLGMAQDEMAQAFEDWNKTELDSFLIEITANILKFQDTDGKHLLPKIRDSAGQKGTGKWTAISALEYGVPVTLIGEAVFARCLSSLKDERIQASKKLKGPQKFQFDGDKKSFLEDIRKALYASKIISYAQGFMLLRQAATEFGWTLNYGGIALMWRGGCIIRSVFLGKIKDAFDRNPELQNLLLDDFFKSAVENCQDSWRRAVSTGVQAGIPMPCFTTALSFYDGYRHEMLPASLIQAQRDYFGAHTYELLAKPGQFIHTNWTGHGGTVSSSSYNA
# [13] = differential killing of epithelial or mesenchymal cells, primary screen, imaging, PC-3E GFP, TEM4-18 mCherry, co-culture (AID 1345086;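 active = compounds killing one labelled cell type while sparing the other, by normalised counts and ratio limits, not self-fluorescent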;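 as to all read-outs here: cells exposed to compound for 72 h before imaging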;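 as to red/green cell ratio (normalised): normalised mesenchymal count divided by normalised epithelial count so high means epithelial killing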); conditions: imaging cell counts, at 1 µM; for red/green cell ratio (normalised): actives lie on both sides, counts scaled to control wells, 1 = unselective
# [14] = sensitizers of A549 cells to miR-34 induction, primary screen, imaging, A549 dox-inducible miR-34, nuclei and caspase counts (AID 1347080); conditions: A549 miR-34 inducible, Hoechst nuclei count, 48 h
# [15] = phospholipid biosynthesis inhibitors in animal cells, primary screen, cell-based, LOPAC library, screen 4 (AID 1347384; call rule not given here); conditions: phospholipid biosynthesis inhibition screen, at 10 µM
# [16] = viability rescue of complex I mutant cybrids, primary screen, cell-based, galactose medium, ATP luminescence (AID 1645843;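 active = z-score of at least 1.8 in each of two replicates, scored against plate mean and spread of sample wells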;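 also: positive z means more ATP and so rescue of galactose-driven cybrid death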); conditions: complex I mutant cybrid cells, 72 h, stronger effect = higher value
# [17] = survival rescue of mitochondrial mutant cells in low glucose, primary screen, MELAS cybrids, Rieske KO mouse fibroblasts, CellTiter-Glo (AID 1508586;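 active = mean z-score across replicates of 1.96 or higher in either the MELAS or the Rieske mutant cell line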;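 also: z relative to plate mean and SD of compound and empty wells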)
# [18] = biological target: NAD(+) hydrolase SARM1 (Homo sapiens) (UniProt Q6SZW1); test: SARM1 TIR NADase inhibitors, cell lysate, NAD-Glo luminescence (AID 1508614;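 active = compound whose remaining NAD level is above about 45 nM, limit read from the data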;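 also: higher remaining NAD means stronger inhibition of SARM1 NADase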); conditions: SAM-TIR HEK293T lysate NADase, at 1 µM, stronger effect = higher value
# Chain of NAD(+) hydrolase SARM1 (Homo sapiens) (Q6SZW1 whole entry, looked up, the tested form may be a part): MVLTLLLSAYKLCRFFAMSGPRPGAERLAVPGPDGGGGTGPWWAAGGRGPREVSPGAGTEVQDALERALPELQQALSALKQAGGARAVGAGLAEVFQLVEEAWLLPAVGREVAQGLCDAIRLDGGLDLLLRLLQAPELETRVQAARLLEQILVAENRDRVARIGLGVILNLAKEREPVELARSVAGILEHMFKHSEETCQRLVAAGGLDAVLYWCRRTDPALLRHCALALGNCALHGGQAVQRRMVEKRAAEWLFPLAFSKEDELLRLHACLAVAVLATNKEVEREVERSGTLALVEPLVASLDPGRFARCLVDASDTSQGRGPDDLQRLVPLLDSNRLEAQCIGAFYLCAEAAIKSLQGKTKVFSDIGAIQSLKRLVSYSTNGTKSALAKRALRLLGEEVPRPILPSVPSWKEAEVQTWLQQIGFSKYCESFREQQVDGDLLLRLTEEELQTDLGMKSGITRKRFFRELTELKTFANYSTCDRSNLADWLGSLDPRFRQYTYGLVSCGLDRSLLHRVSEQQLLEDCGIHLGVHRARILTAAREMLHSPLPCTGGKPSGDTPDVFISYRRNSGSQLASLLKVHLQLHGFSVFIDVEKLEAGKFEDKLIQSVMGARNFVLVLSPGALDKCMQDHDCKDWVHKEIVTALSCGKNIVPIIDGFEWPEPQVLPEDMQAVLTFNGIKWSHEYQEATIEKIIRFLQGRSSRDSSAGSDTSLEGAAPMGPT
# [19] = biological target: Mitogen-activated protein kinase 7 (Homo sapiens) (UniProt Q13164); test: ERK5 transactivation activators in reporter cells, primary screen, cell-based, HTS (AID 1508626;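 active = luciferase signal above three times the same-plate solvent-only control wells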;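 also: luciferase driven by Gal4-ERK5 fusion binding five Gal4 sites before minimal TATA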); conditions: HeLa Gal4-ERK5 transactivation, 18 h, at 5 µM, stronger effect = higher value
# Chain of Mitogen-activated protein kinase 7 (Homo sapiens) (Q13164 whole entry, looked up, the tested form may be a part): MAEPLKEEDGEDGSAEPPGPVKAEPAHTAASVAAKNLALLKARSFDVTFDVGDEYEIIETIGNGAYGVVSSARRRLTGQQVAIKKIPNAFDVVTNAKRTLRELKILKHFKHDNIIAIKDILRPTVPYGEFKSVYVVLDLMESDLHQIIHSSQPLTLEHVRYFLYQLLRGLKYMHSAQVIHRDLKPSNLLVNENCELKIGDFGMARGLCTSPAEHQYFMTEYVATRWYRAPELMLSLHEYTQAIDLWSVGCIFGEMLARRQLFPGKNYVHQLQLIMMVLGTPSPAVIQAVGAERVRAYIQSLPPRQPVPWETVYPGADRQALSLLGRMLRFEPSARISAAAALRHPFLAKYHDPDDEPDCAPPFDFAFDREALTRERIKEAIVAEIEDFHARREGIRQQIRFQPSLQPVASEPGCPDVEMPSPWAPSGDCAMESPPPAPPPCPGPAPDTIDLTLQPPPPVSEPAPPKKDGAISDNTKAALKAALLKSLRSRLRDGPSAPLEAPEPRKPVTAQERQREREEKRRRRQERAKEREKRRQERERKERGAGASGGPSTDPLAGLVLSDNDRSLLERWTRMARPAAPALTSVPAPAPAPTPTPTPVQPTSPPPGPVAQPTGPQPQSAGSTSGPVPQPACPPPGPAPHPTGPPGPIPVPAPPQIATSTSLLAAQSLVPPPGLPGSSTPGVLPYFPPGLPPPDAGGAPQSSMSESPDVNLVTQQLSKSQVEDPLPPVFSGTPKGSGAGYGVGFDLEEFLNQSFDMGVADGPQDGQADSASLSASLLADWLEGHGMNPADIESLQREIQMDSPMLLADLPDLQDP
# [20] = measured here: epithelial PC-3E GFP cell survival
# [21] = measured here: mesenchymal TEM4-18 mCherry cell survival
# [22] = stronger effect = lower value, cell number ratio, induced over uninduced
# [23] = measured here: relative caspase fold change +Dox/-Dox
# [24] = measured here: total cells with miR-34 induction, stronger effect = lower value
# [25] = measured here: total cells without miR-34 induction
# [26] = MELAS cybrid survival, CellTiter-Glo 48 h, stronger effect = higher value
# [27] = Rieske KO mouse fibroblast survival, CellTiter-Glo 72 h
compound,measurement,setting,value
COC(=O)[C@H]1[C@H]2C[C@H]3c4[nH]c5ccccc5c4CCN3C[C@H]2CC[C@@H]1O,inhibition,[1],-11.7%
same,score,[2],2.01
same,rescue above control,[3],16.2
same,cytochrome c release ratio,[4],1.18
same,inhibition of aggregation,[5],75.9%
same,glutamate uptake change,[6],41.8%
same,inclusion score,[7],2
same,aggregation suppression score,[8],1.4
same,period change,[9],0.015 h (inactive)
same,survival,[10],5.58 (inactive)
same,parasite load remaining,[11],79.9% (inactive) and 65.8% (inactive)
same,viability,[11],101% and 78.6%
same,inhibition,[12],-0.247% (inactive)
same,red/green cell ratio (normalised),[13],1.04 (inactive)
same,normalised cell number,[13]; [20],0.93
same,normalised cell number,[13]; [21],0.97
same,fold change,[14]; [22],0.977 (inactive) and 0.857 (inactive)
same,fold change,[14]; [23],0.889 and 1.48
same,cell count,[14]; [24],10000 and 9150
same,cell count,[14]; [25],10300 and 10700
same,outcome,[15],inactive
same,z-score,[16],0.115 (inactive)
CC1(C)S[C@@H]2[C@H](NC(=O)Cc3ccccc3)C(=O)N2[C@H]1C(=O)O,inhibition,[1],18.9%
same,score,[2],1.32
same,rescue above control,[3],-0.92
same,cytochrome c release ratio,[4],0.98
same,inhibition of aggregation,[5],16.8%
same,glutamate uptake change,[6],6.9%
same,inclusion score,[7],2
same,aggregation suppression score,[8],1.3
same,survival,[10],5.08 (inactive)
same,parasite load remaining,[11],73.8% (inactive) and 85.4% (inactive) and 69.6% (inactive)
same,viability,[11],70.9% and 69.6% and 97.7%
same,inhibition,[12],1.35% (inactive)
same,red/green cell ratio (normalised),[13],1.11 (inactive)
same,normalised cell number,[13]; [20],0.85
same,normalised cell number,[13]; [21],0.94
same,fold change,[14]; [22],0.959 (inactive) and 0.873 (inactive)
same,fold change,[14]; [23],0.53 and 0.733
same,cell count,[14]; [24],9610 and 11500
same,cell count,[14]; [25],10000 and 13200
same,z-score,[17]; [26],-1.02 (inactive)
same,z-score,[17]; [27],-0.0384
same,remaining NAD,[18],10 nM (inactive)
same,luciferase signal,[19],108 AU (inactive)
OCc1c[nH]c2ccccc12,inhibition,[12],14.9% (inactive)
same,red/green cell ratio (normalised),[13],0.93 (inactive)
same,normalised cell number,[13]; [20],0.91
same,normalised cell number,[13]; [21],0.84
same,fold change,[14]; [22],0.978 (inactive)
same,fold change,[14]; [23],0.867
same,cell count,[14]; [24],8210
same,cell count,[14]; [25],8390
same,z-score,[17]; [26],-0.392 (inactive)
same,z-score,[17]; [27],-0.0559
same,luciferase signal,[19],88 AU (inactive)
Nc1nc(/C(=C/CC(=O)O)C(=O)N[C@@H]2C(=O)N3C(C(=O)O)=CCS[C@H]23)cs1,parasite load remaining,[11],145% (inactive) and 53% (inactive)
same,viability,[11],95.5% and 96.5%
same,inhibition,[12],-3.19% (inactive)
same,red/green cell ratio (normalised),[13],1.05 (inactive)
same,normalised cell number,[13]; [20],0.96
same,normalised cell number,[13]; [21],1
same,fold change,[14]; [22],0.926 (inactive)
same,fold change,[14]; [23],1.29
same,cell count,[14]; [24],12000
same,cell count,[14]; [25],13000
same,z-score,[17]; [26],-0.448 (inactive)
same,z-score,[17]; [27],-1.4
same,remaining NAD,[18],10 nM (inactive)
same,luciferase signal,[19],40 AU (inactive)
CN(C)CCOC(c1ccccc1)c1ccccc1 (tested in a mixture with another compound),inhibition,[1],13%
same,score,[2],1.21
same,rescue above control,[3],26.8
same,cytochrome c release ratio,[4],1.23
same,inhibition of aggregation,[5],69.8%
same,glutamate uptake change,[6],-19.1%
same,inclusion score,[7],2
same,aggregation suppression score,[8],0.942
same,survival,[10],24.5 (inactive)
same,inhibition,[12],11% (inactive)
same,red/green cell ratio (normalised),[13],1.07 (inactive)
same,normalised cell number,[13]; [20],1.32
same,normalised cell number,[13]; [21],1.41
same,fold change,[14]; [22],0.893 (inactive) and 0.836 (inactive)
same,fold change,[14]; [23],1.17 and 1.81
same,cell count,[14]; [24],8830 and 11000
same,cell count,[14]; [25],9890 and 13100
same,z-score,[17]; [26],0.49 (inactive)
same,z-score,[17]; [27],0.296
same,remaining NAD,[18],10 nM (inactive)
same,luciferase signal,[19],28 AU (inactive)
NC(N)=NCCCCN=C(N)N,inhibition,[1],0.26%
same,score,[2],1.07
same,rescue above control,[3],-1.01
same,cytochrome c release ratio,[4],1.43
same,inhibition of aggregation,[5],83.3%
same,glutamate uptake change,[6],11.5%
same,inclusion score,[7],2
same,aggregation suppression score,[8],1.37
same,period change,[9],0.195 h (inactive)
same,survival,[10],5.58 (inactive)
same,parasite load remaining,[11],111% (inactive)
same,viability,[11],108%
same,inhibition,[12],-2.55% (inactive)
same,red/green cell ratio (normalised),[13],0.92 (inactive)
same,normalised cell number,[13]; [20],1.06
same,normalised cell number,[13]; [21],0.97
same,fold change,[14]; [22],0.968 (inactive) and 0.866 (inactive)
same,fold change,[14]; [23],0.983 and 0.933
same,cell count,[14]; [24],9930 and 7710
same,cell count,[14]; [25],10300 and 8910
same,outcome,[15],inactive
same,luciferase signal,[19],52 AU (inactive)
same,z-score,[16],0.645 (inactive)
O=c1c2ccccc2oc2ccccc12,inhibition,[12],0.222% (inactive)
same,red/green cell ratio (normalised),[13],1.1 (inactive)
same,normalised cell number,[13]; [20],0.96
same,normalised cell number,[13]; [21],1.06
same,fold change,[14]; [22],0.991 (inactive)
same,fold change,[14]; [23],0.506
same,cell count,[14]; [24],7550
same,cell count,[14]; [25],7620
same,z-score,[17]; [26],-0.409 (inactive)
same,z-score,[17]; [27],-0.0965
same,luciferase signal,[19],64 AU (inactive)
C1N2CN3CN1CN(C2)C3,inhibition,[1],10.1%
same,score,[2],0.91
same,rescue above control,[3],-6.88
same,cytochrome c release ratio,[4],1.01
same,inhibition of aggregation,[5],27.8%
same,glutamate uptake change,[6],-31.9%
same,inclusion score,[7],2
same,aggregation suppression score,[8],0.744
same,parasite load remaining,[11],80.4% (inactive) and 31.8% (inactive)
same,viability,[11],76.7% and 89.4%
same,inhibition,[12],6.67% (inactive)
same,red/green cell ratio (normalised),[13],1 (inactive)
same,normalised cell number,[13]; [20],1.13
same,normalised cell number,[13]; [21],1.13
same,fold change,[14]; [22],0.9 (inactive) and 0.915 (inactive)
same,fold change,[14]; [23],0.914 and 0.53
same,cell count,[14]; [24],8000 and 12000
same,cell count,[14]; [25],8890 and 13100
same,z-score,[17]; [26],-0.156 (inactive) and 0.632 (inactive)
same,z-score,[17]; [27],-0.286 and -0.336
same,remaining NAD,[18],10 nM (inactive)
same,luciferase signal,[19],64 AU (inactive)
Cn1c(=O)c2[nH]c(C3CCCC3)nc2n(C)c1=O,inhibition,[1],24.6%
same,score,[2],1.3
same,rescue above control,[3],12.7
same,cytochrome c release ratio,[4],0.91
same,inhibition of aggregation,[5],-13.7%
same,glutamate uptake change,[6],10.7%
same,inclusion score,[7],1.5
same,aggregation suppression score,[8],1.14
same,period change,[9],0.02 h (inactive)
same,inhibition,[12],-7.2% (inactive)
same,red/green cell ratio (normalised),[13],0.82 (inactive)
same,normalised cell number,[13]; [20],1.23
same,normalised cell number,[13]; [21],1.01
same,fold change,[14]; [22],0.947 (inactive)
same,fold change,[14]; [23],1.51
same,cell count,[14]; [24],9200
same,cell count,[14]; [25],9710
same,outcome,[15],inactive
same,luciferase signal,[19],44 AU (inactive)
same,z-score,[16],0.92 (inactive)
C=C1c2c(Cl)ccc(O)c2C(O)=C2C(=O)[C@]3(O)C(O)=C(C(N)=O)C(=O)[C@@H](N(C)C)[C@@H]3[C@@H](O)[C@H]12,inhibition,[1],-20.8%
same,score,[2],0.46
same,rescue above control,[3],1.02
same,cytochrome c release ratio,[4],0.58
same,inhibition of aggregation,[5],84.6%
same,glutamate uptake change,[6],0.44%
same,inclusion score,[7],1
same,aggregation suppression score,[8],0.198
same,survival,[10],6.83 (inactive)
same,parasite load remaining,[11],145% (inactive) and 78.4% (inactive) and 31.4% (inactive)
same,viability,[11],71.2% and 75.1% and 92.1%
same,inhibition,[12],10.5% (inactive)
same,red/green cell ratio (normalised),[13],0.85 (inactive)
same,normalised cell number,[13]; [20],0.99
same,normalised cell number,[13]; [21],0.84
same,fold change,[14]; [22],0.864 (inactive)
same,fold change,[14]; [23],1.07
same,cell count,[14]; [24],8250
same,cell count,[14]; [25],9550
same,remaining NAD,[18],10 nM (inactive)
same,luciferase signal,[19],40 AU (inactive)
